Laboratory results reported in PubChem BioAssay (NCI).
About 79,000 compounds went through this panel and 15% of them were active in at least one assay; those are over-represented in the sample as a whole. Rule as the data show it: active = growth inhibition above about 70%; inactive = the rest.

Legend:
[1] = NCI Yeast Anticancer Drug Screen. Data for the rad50 strain (AID 155);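 also: 0% = growth of vehicle-only cultures of the same strain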; settings: S. cerevisiae rad50 strain growth inhibition; at 50.0 µM; stronger effect = higher value
Outline: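 Growth of the mutant yeast was measured after compound exposure and referenced to vehicle-treated cultures.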

[2] = NCI Yeast Anticancer Drug Screen. Data for the mec2-1 strain (AID 157); settings: S. cerevisiae mec2-1 strain, at 50.0 µM, stronger effect = higher value
Outline: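 Strain: mec2-1 (DNA repair/cell cycle alteration). Compound exposure, then growth measured; inhibition expressed relative to vehicle.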

[3] = NCI Yeast Anticancer Drug Screen. Data for the sgs1 mgt1 strain (AID 161);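 also: 0% = growth of cultures given vehicle only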; settings: S. cerevisiae sgs1 mgt1 strain, at 50.0 µM, stronger effect = higher value
Outline: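 Inhibition of yeast growth, normalised to vehicle-treated controls, is reported for a strain bearing genetic alterations in DNA damage repair.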

[4] = NCI Yeast Anticancer Drug Screen. Data for the cln2 rad14 strain (AID 165);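 also: 0% = growth equal to vehicle treated cultures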; settings: S. cerevisiae cln2 rad14 strain, at 50.0 µM, stronger effect = higher value
Outline: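 Compounds are applied to the cln2 rad14 yeast strain, and growth is then compared with that of vehicle-treated cultures to give inhibition.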

[5] = NCI Yeast Anticancer Drug Screen. Data for the bub3 strain (AID 167); settings: S. cerevisiae bub3 mutant strain, at 50.0 µM, stronger effect = higher value
Outline: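 Whole-cell yeast assay. The mutant strain was incubated with compounds, and growth inhibition was determined by comparison with vehicle-treated cells.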

[6] = NCI Yeast Anticancer Drug Screen. Data for the mlh1 rad18 strain (AID 175); settings: S. cerevisiae mlh1 rad18 strain growth inhibition; at 50.0 µM; stronger effect = higher value
Outline: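 Read-out is yeast growth inhibition, calculated against vehicle-only controls. The compound was applied to a strain engineered with DNA damage repair alterations.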

Measured: growth inhibition

Nc1ccc(Cl)c(S(=O)(=O)O)c1
inactive: [1] 21.7% | [2] -4.35% | [3] 7.05% | [4] 8.4% | [5] 10.4% | [6] 17.1%

CC1(C)OC(=O)C(=Cc2ccc(C#N)cc2)C(=O)O1
inactive: [1] 19% | [2] 9.6% | [3] 15.4% | [4] 11.8% | [5] 28.6% | [6] 22.8%

C/C(=N/NC(N)=O)C1C2CC3C(C2Cl)C31 (stereo not drawn)
inactive: [1] 21.4% | [2] -15.3% | [3] -15.1% | [4] -30.6% | [5] 4.7% | [6] -2.4%

CC(C)CNN(CC(C)C)C(N)=O
inactive: [1] -32.7% | [2] -25% | [3] -19.8% | [4] -24.7% | [5] -25.6% | [6] -20.1%

COc1cc2c(cc1C(CC(C)=O)c1cc(OC)c(OC)c(OC)c1)OCO2 (stereo not drawn)
inactive: [1] -11.6% | [2] -10.2% | [3] -12% | [4] -5.3% | [5] 11% | [6] -6.15%

Nc1nnc(CCC(=O)Nc2cccc(C(F)(F)F)c2)n1N
inactive: [1] 4.85% | [2] 5.6% | [3] 7.3% | [4] -27.9% | [5] 9.65% | [6] 1.55%

Fc1ccccc1CSc1n[nH]c(=S)c2nc[nH]c12
inactive: [1] 4.05% | [2] 8.3% | [3] 17.8% | [4] -12.3% | [5] 0.3% | [6] 12%

Cc1cc2c3c(c1)CCCN3CCC2
inactive: [1] -12.1% | [2] -8.9% | [3] -9.85% | [4] -30.9% | [5] 3.1% | [6] 2.8%

COC1=C(c2c[nH]c3ccc(CC=C(C)C)cc23)C(=O)C(OC)=C(c2c[nH]c3ccc(CC=C(C)C)cc23)C1=O
inactive: [1] 30.5% | [2] 6.5% | [3] 13.6% | [4] 19.4% | [5] -1.1% | [6] 29.6%

Cc1ccc([N+](=O)[O-])cc1Br
inactive: [1] 0.3% | [2] -16.1% | [3] -0.5% | [4] -11.8% | [5] 5.5% | [6] 4%

C/C(=C\c1ccccc1)C(O)C(=O)c1nc2ccc([N+](=O)[O-])cc2[nH]c1=O (stereo not drawn)
inactive: [1] -5.55% | [2] -33.1% | [3] -11.4% | [4] 21.4% | [5] -26.4% | [6] 14.5%

O=C(Nc1cccc(Cl)c1)ON1C(=O)C2C(C1=O)C1(Cl)C(Cl)C(Cl)C2(Cl)C1(Cl)Cl (stereo not drawn)
inactive: [1] 0.4% | [2] 19.4% | [3] -15.8% | [4] -1.35% | [5] -24% | [6] -16.1%

NC(=O)N1CCCC1
inactive: [1] -1.65% | [2] 13.1% | [3] -3.7% | [4] 7.7% | [5] 9.45% | [6] 2.15%

COC(=O)c1nc(=S)[nH]c(C(=O)OC)c1C(=O)c1cccnc1
inactive: [1] -4.3% | [2] 15.2% | [3] 17.4% | [4] 4.25% | [5] 39.4% | [6] 17.9%

O=NC1CCCCC1Cl (stereo not drawn)
inactive: [1] 3% | [2] -4.15% | [3] 4.6% | [4] -4.45% | [5] 7.05% | [6] 2.55%

Cc1cccc(/C=C/c2csnn2)n1
inactive: [1] -25.1% | [2] -6.75% | [3] -8.4% | [4] 14.6% | [5] -6.05% | [6] -15.2%

Cc1cccc(-c2nnc(N)o2)c1[N+](=O)[O-]
inactive: [1] -36% | [2] -9.6% | [3] -10.6% | [4] 1.75% | [5] -11.4% | [6] -16.4%

CN1CC(CN2CCCCCC2)C(O)C(c2ccccc2)C1 (stereo not drawn)
inactive: [1] 1.7% | [2] -7.1% | [3] 18% | [4] 7.85% | [5] -1.5% | [6] 27.6%

Cc1c(Cl)cc(Cl)c(N)c1Cl
inactive: [1] -4.4% | [2] -13.7% | [3] -18% | [4] -5.3% | [5] -16.1% | [6] -15.2%

CCOc1ccccc1NC(=O)C(Br)C(Br)c1ccccc1 (stereo not drawn)
inactive: [1] -1.1% | [2] 0.65% | [3] 30.9% | [4] -20.9% | [5] 20.1% | [6] 42.3%

CN(C)CC(O)CO (stereo not drawn)
inactive: [1] 38.5% | [2] -4% | [3] -6.5% | [4] -45.1% | [5] 21.7% | [6] 22%

NC(=O)c1ccc(C(F)(F)F)cc1O
inactive: [1] 7.6% | [2] 12.6% | [3] -4.65% | [4] -21.4% | [5] 1.2% | [6] 10%

CCN(CC)C(=S)SCCO
inactive: [1] -4.3% | [2] -11.2% | [3] 6.15% | [4] -9.7% | [5] -3.5% | [6] -1.65%

C[Si](C)(C)c1ccc(-c2ccccc2)cc1
inactive: [1] 20.1% | [2] -8.65% | [3] 2.25% | [4] -61.7% | [5] 22.5% | [6] -18.4%

N=c1c2c(ncn1N)CCN(Cc1ccccc1)C2
inactive: [1] -8.55% | [2] 7.35% | [3] -11.4% | [4] -71.8% | [5] -6% | [6] -32.8%

CCOC(=C[P+](c1ccccc1)(c1ccccc1)c1ccccc1)OCC
inactive: [1] -6.5% | [2] 20.8% | [3] 2.35% | [4] -9.5% | [5] -3.6% | [6] -36%

CC(=O)NC1(C)C(C)C2CC1C(C)C2(C)C (stereo not drawn)
inactive: [1] 13.2% | [2] -13.8% | [3] -44% | [4] -0.55% | [5] -30.6% | [6] -34.6%

CC(Cl)C(=O)N(C)c1ccccc1 (stereo not drawn)
inactive: [1] 3.6% | [2] -14.8% | [3] -2.9% | [4] -16% | [5] -14.8% | [6] -14.1%

COC(SC)(C(=O)O)c1cc(-c2c(Cl)cccc2Cl)no1 (stereo not drawn)
inactive: [1] -5.4% | [2] -6.8% | [3] -9.35% | [4] -11.4% | [5] 12.2% | [6] -1%

COc1ccc(C2c3cc4c(cc3OC(C)(OC)C2C)OCO4)cc1 (stereo not drawn)
inactive: [1] -33.5% | [2] -6.8% | [3] -3.25% | [4] -14.8% | [5] 19.8% | [6] 14.7%

O=C(c1ccccc1)C(c1ccccc1)(c1ccccc1)c1ccccc1
inactive: [1] -4.1% | [2] 6.2% | [3] -17.3% | [4] -30% | [5] -10.2% | [6] 24.1%

O=C(N=C1C(=O)C2(CCCCC2)C2(N=C(c3ccccc3)OC2=O)C12CCCCC2)c1ccccc1 (stereo not drawn)
inactive: [1] 11.8% | [2] 8.75% | [3] 9.35% | [4] -5.05% | [5] -2.35% | [6] 14.5%

COc1ccc(C(C)=C2C=C(C(C)(C)C)C(=O)C(C(C)(C)C)=C2)cc1
inactive: [1] -26.6% | [2] -16.2% | [3] -17.4% | [4] 34.2% | [5] 1.35% | [6] -17.4%

CSc1nc(C)cc(N(C)c2ccccc2)n1
inactive: [1] -5.9% | [2] 0.25% | [3] 8.85% | [4] -8.9% | [5] -18.2% | [6] 14.6%

CC(=O)Oc1ccc(C2(c3ccc(OC(C)=O)cc3)C(=O)Nc3ccccc32)cc1
inactive: [1] -11.2% | [2] -16.3% | [3] -5.85% | [4] -0.65% | [5] 20.8% | [6] -4.65%

CCCC(=O)Nc1cc(C(=O)O)cc([N+](=O)[O-])c1
inactive: [1] 2.05% | [2] -15.6% | [3] 4.8% | [4] -26.2% | [5] 22.5% | [6] -4.45%

c1ccc(COC[C@H]2O[C@@H](c3ccccc3)C[C@@H](OCc3ccccc3)C2OCc2ccccc2)cc1 (stereo partly drawn)
inactive: [1] -20.3% | [2] -11.6% | [3] -1.95% | [4] -0.45% | [5] -11.6% | [6] 5.4%

O=[N+]([O-])c1cc(F)ccc1Sc1ccccc1
inactive: [1] 49.2% | [2] 23.4% | [3] 38.9% | [4] 39.8% | [5] 20.6% | [6] 40.6%
